According to the supplement of paper PMC6555819:

How the values were obtained:
Assay in all cases: PBM binding z-score (relative to random genomic background probes); higher = stronger binding; sequences stand for … in GC…GCGATTGACAGCGTAGAATGAAGG
[1] = test system: FXR:RXRa (NR concentration 270 nM, RXRa partner concentration 90 nM)
Outline: (§1)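 Ligand-free nuclear receptor dimers were bound for 1 h to custom Agilent 4×180K protein-binding microarrays. Detection used antibodies against each partner (one per run). Binding z-scores rest on regression-normalized fluorescence, with random background probes as the reference.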

[2] = test system: LXRa:RXRa (NR concentration 270 nM, RXRa partner concentration 90 nM)
Outline: as §1

[3] = test system: LXRa homodimer (NR concentration 270 nM)
Outline: as §1

[4] = test system: LXRb:RXRa (NR concentration 270 nM, RXRa partner concentration 90 nM)
Outline: as §1

[5] = test system: LXRb homodimer (NR concentration 270 nM)
Outline: as §1

[6] = test system: PPARa:RXRa (NR concentration 270 nM, RXRa partner concentration 90 nM)
Outline: as §1

[7] = test system: PPARg:RXRa (NR concentration 180 nM, RXRa partner concentration 90 nM)
Outline: as §1

[8] = test system: PPARg:RXRa 270nM:90nM, anti-RXR (NR concentration 270 nM, RXRa partner concentration 90 nM)
Outline: as §1

[9] = test system: PPARg:RXRa 30nM:10nM, anti-RXR (NR concentration 30 nM, RXRa partner concentration 10 nM)
Outline: as §1

[10] = test system: PPARg:RXRa 90nM:30nM, anti-RXR (NR concentration 90 nM, RXRa partner concentration 30 nM)
Outline: as §1

[11] = test system: PPARg:RXRa DBDmut IVT, anti-RXR (DBD mutation: RXRa K156A/R161A, NR concentration 270 nM, RXRa partner concentration 90 nM)
Outline: as §1

[12] = test system: PPARg:RXRa IVT, anti-PPARg (NR concentration 270 nM, RXRa partner concentration 90 nM)
Outline: as §1

[13] = test system: PPARg DBDmut:RXRa IVT, anti-PPARg (DBD mutation: PPARg1 K132A/R137A, NR concentration 270 nM, RXRa partner concentration 90 nM)
Outline: as §1

[14] = test system: PPARg DBDmut IVT, anti-PPARg (DBD mutation: PPARg1 K132A/R137A, NR concentration 270 nM)
Outline: as §1

[15] = test system: PPARg homodimer (NR concentration 180 nM)
Outline: as §1

[16] = test system: PXR:RXRa (NR concentration 270 nM, RXRa partner concentration 90 nM)
Outline: as §1

[17] = test system: PXR homodimer (NR concentration 270 nM)
Outline: as §1

[18] = test system: RARa:RXR (NR concentration 270 nM, RXRa partner concentration 90 nM)
Outline: as §1

[19] = test system: RARa homodimer (NR concentration 270 nM)
Outline: as §1

[20] = test system: RARb:RXRa (NR concentration 270 nM, RXRa partner concentration 90 nM)
Outline: as §1

Sequence	PBM binding z-score [1]	PBM binding z-score [2]	PBM binding z-score [3]	PBM binding z-score [4]	PBM binding z-score [5]	PBM binding z-score [6]	PBM binding z-score [7]	PBM binding z-score [8]	PBM binding z-score [9]	PBM binding z-score [10]	PBM binding z-score [11]	PBM binding z-score [12]	PBM binding z-score [13]	PBM binding z-score [14]	PBM binding z-score [15]	PBM binding z-score [16]	PBM binding z-score [17]	PBM binding z-score [18]	PBM binding z-score [19]	PBM binding z-score [20]
GCTTGTAGATCAAGGTGAAGAAAGACTAAGCTAA	-0.249	-0.317	-0.489	-0.225	-0.819	0.597	0.122	0.939	0.103	0.281	1.63	1.6	-0.514	-0.503	-0.575	-0.352	-0.243	-0.339	-0.424	0.0933
GCTTGTAGATCAAGGTTAAGATAGACTAAGCTAA	0.296	1.56	-0.0877	0.529	-0.803	1.66	1.17	2.1	0.465	1.81	1.44	1.14	0.0148	-0.396	0.519	0.536	0.00293	0.825	-0.522	0.938
ATCGAAATGTCGACGAGGTGAGTATACACCGTTT	-0.0573	-0.263	-0.442	-0.0135	-0.0075	0.206	0.897	-0.108	0.151	-0.0963	-0.343	0.676	0.668	0.692	-0.253	-0.067	0.0399	0.312	-0.025	0.403
CCTACTGGGCCATTCAGAGGTCATAGATCATATG	2.57	4	5.67	3.75	0.161	3.83	2.65	3.2	1.2	2.48	4.09	4.44	0.601	-0.0592	2.01	4.2	1.2	4.42	0.421	2.97
ATATGTAGGTTAAGGATCATTCAGGTTGGTTCGC	0.726	1.25	0.404	1.18	0.352	4.46	8.08	7.41	6.08	8.34	7.22	7.16	3.09	2.12	1.49	1.19	0.266	1.13	1.1	1.2
CCGACTGGGACAGAAAGGTTACCATACCATCCGG	0.177	0.493	-0.124	0.512	-1.05	1.71	1.4	1.74	0.364	1.34	0.593	1.09	-0.448	-0.875	1.09	1.01	0.0178	1.63	-0.302	1.47
TGAATGAGGTTATAAGATCAGGGACCGTTGCAAA	1.45	1.26	0.0374	1.01	-0.286	2.6	1.45	2.32	0.865	1.63	1.22	1.99	0.832	-0.0564	0.812	0.874	0.0306	1.43	-0.64	1.33
CTAACTAGGTCATTGACAGGACAGTGAATAGTAA	4.3	3.33	0.788	2.12	0.469	5.03	8.17	6.99	4.79	6.51	8.21	8.94	4	4.56	0.99	1.52	0.32	2.14	0.687	3.66
TCTGCTACGTCAGTTGGTCAGCTAACGAGCTGCC	-1.7	-0.859	-1.04	-1.12	-0.14	-0.303	-0.674	0.0272	1.01	0.437	0.19	-0.135	0.134	0.236	-2.23	-0.876	-1.18	-0.819	-1.96	-0.0758
ACTAGCAAGCCAAGGGTCACTCAAGATTAGTCCG	2.21	2.75	0.27	2.66	-0.201	3.53	3.39	4.44	2.1	4.11	-0.0877	1.46	-0.235	-0.0767	1.68	3.01	0.0127	3.79	0.419	3.11
ATACCAAGGTGTTCGTGAGGTCGTTGATACTAAC	1.76	2.11	1.19	1.3	0.178	1.24	0.117	0.343	-0.0462	0.253	-0.0075	0.497	0.822	0.323	0.594	2.41	1.6	2.11	0.456	0.861
TCACATAGGTAAAAGGTGAAAGTCGGTGTGGTAA	1.8	1.56	0.139	1.69	-0.337	4.37	5.76	6.66	5.78	7.03	2.98	3.19	0.93	0.575	1.93	1.81	0.153	3.24	0.922	1.92
TAATATAGGTAAAAGGTGAAAGTCGGTGTGGTAA	1.84	2.01	0.364	2.04	0.134	6.16	10.5	9.06	9.53	10.1	7.05	6.22	2.17	1.62	2.02	1.8	0.982	3.16	1.75	1.94
GCTAGTTGGTCAGTAAAAGGTCACACGCCGGTCG	3.48	4.98	4.69	4.1	0.629	4.52	3.32	4.66	2.53	4.53	1.06	3.13	-0.186	0.255	3.94	5.06	0.982	6.11	1.93	4.53
